Test results taken from PubChem BioAssay (Tox21).
Values joined by “and” are separate entries in the source; they are usually repeats but may differ in a detail not shown here. Equal values may be shown once. Results filed as inconclusive are left out. Where a structure was tested more than once in an assay, its records may differ in their call. Active and inactive are the calls of the source. Unless noted, calls follow the shape of the full dose curve.

Tests used:
[1] = qHTS assay to identify small molecule antagonists of the vitamin D receptor (VDR) signaling pathway - cell viability counter screen (AID 743225; active = well fitted curve in the direction sought with a large enough effect in the repeat runs; an effect the other way counts as inactive or inconclusive; also: nearly all actives have a fitted effect of over 50% in size; also: potency is read from the fitted curve at half-maximal effect; as to viability change, negative = cytotoxic: % is scaled to controls: 0 for no effect and ±100 for the full control effect)
How it was run: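 Parallel cytotoxicity test: VDR-UAS-bla HEK 293T, 3 nM (final) 1-alpha,25-dihydroxyvitamin D3 with test compound, 16 h, 37C. Endpoint is CellTiter-Glo luminescence in the same wells.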

[2] = qHTS assay to identify small molecule agonists of the NFkB signaling pathway - cell viability counter screen (AID 1159515); also: nearly all actives have a fitted effect of over 55% in size; also: potency is read from the fitted curve at half-maximal effect; as to activity, negative = cytotoxic: series mostly up to about 61 µM; % is scaled to controls: 0 for no effect and ±100 for the full control effect
How it was run: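 Plate 2,000 NFkB-bla ME-180 cells/well; incubate overnight. Add compounds, 5 hr at 37 C. Add FRET substrate, 1.5 hr RT. Add CellTiter-Glo, 30 min RT; read luminescence.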

[3] = qHTS assay to identify small molecule agonists of the endoplasmic reticulum stress response signaling pathway (AID 1159516; active = well fitted activation curve with a large enough effect in the signal ratio in the repeat runs, not every such curve was filed as active; the % refers to the signal ratio; also: potency is read from the fitted curve at half-maximal effect; as to activation: % is scaled to controls: 0 for no effect and ±100 for the full control effect)
How it was run: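 Beta-lactamase expression from the ER stress response element in HeLa reporter cells is quantified with the LiveBLAzer B/G FRET substrate, read at 405 nm excitation after 2 hr at room temperature, following 5 hr compound treatment at 37 C.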

[4] = qHTS assay to identify small molecule agonists of the endoplasmic reticulum stress response signaling pathway - cell viability counter screen (AID 1159517); also: nearly all actives have a fitted effect of over 50% in size; also: potency is read from the fitted curve at half-maximal effect
How it was run: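 ESRE-bla HeLa cells (1,500/well) were plated overnight at 37 C and exposed to compounds for 5 hr. After the 2 hr beta-lactamase substrate read, CellTiter-Glo went into the same wells, and luminescence was read after 30 min at room temperature.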

[5] = qHTS assay to identify small molecule antagonists of the retinoid-related orphan receptor gamma (ROR-gamma) signaling pathway - cell viability counter screen (AID 1159520; active = well fitted curve in the direction sought with a large enough effect in the repeat runs; an effect the other way counts as inactive or inconclusive; also: nearly all actives have a fitted effect of over 50% in size; also: potency is read from the fitted curve at half-maximal effect)
How it was run: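 Cytotoxicity was read from cellular ATP (CellTiter-Glo luminescence) after 16 hr at 37 C with 1 uM doxycycline induction. The inducer was added 2 hr after compound transfer to Tet-on ROR gamma CHO cells.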

[6] = target: Nuclear receptor ROR-gamma (Homo sapiens) (UniProt P51449); assay: qHTS assay to identify small molecule antagonists of the retinoid-related orphan receptor gamma (ROR-gamma) signaling pathway (AID 1159521; active = well fitted curve in the direction sought with a large enough effect in the repeat runs; an effect the other way counts as inactive or inconclusive; also: nearly all actives have a fitted effect of over 50% in size; also: potency is read from the fitted curve at half-maximal effect)
How it was run: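 Decreased RORE-driven luciferase luminescence indicates antagonism. Tet-on RORγ CHO cells received compound, then 1 uM final doxycycline 2 h later; signal read after 16 h incubation.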

[7] = qHTS assay to identify small molecule agonists of the AP-1 signaling pathway - cell viability counter screen (AID 1159525); also: nearly all actives have a fitted effect of over 55% in size; also: potency is read from the fitted curve at half-maximal effect
How it was run: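 Intracellular ATP by Cell Titer Glo luminescence (30 min, RT) in the same ME-180 AP-1-bla wells after the 5 h compound exposure at 37 °C. Normalised to tetra n-octyl ammonium bromide and DMSO controls.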

[8] = qHTS assay to identify small molecule agonists of the AP-1 signaling pathway (AID 1159526); also: % is scaled to controls: 0 for no effect and ±100 for the full control effect
[9] = target: Retinoic acid receptor RXR-alpha (Homo sapiens) (UniProt P19793); assay: qHTS assay to identify small molecule agonists of the RXR signaling pathway (AID 1159527); also: nearly all actives have a fitted effect of over 35% in size; also: potency is read from the fitted curve at half-maximal effect
Retinoic acid receptor RXR-alpha (Homo sapiens), sequence (P19793 whole entry, looked up): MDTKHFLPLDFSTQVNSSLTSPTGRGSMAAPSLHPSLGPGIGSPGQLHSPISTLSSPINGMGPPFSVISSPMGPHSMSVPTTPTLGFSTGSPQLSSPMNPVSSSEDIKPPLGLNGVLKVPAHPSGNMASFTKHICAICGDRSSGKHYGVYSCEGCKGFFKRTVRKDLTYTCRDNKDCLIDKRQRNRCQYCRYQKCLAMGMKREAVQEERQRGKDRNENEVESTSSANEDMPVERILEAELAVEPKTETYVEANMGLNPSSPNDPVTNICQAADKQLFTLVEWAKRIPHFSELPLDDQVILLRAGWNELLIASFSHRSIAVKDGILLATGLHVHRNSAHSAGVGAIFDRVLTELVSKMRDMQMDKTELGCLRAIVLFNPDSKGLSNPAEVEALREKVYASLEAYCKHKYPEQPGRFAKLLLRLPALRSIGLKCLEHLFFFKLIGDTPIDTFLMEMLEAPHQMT
How it was run: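 16 hr incubation of compound-treated RXR-alpha-UAS-bla HEK 293T cells (2% charcoal-stripped FBS, 37 C) preceded a 2 hr room-temperature LiveBLAzer FRET substrate step and blue/green fluorescence measurement.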

[10] = qHTS assay to identify small molecule agonists of the vitamin D receptor (VDR) signaling pathway - cell viability counter screen (AID 743224; active = well fitted curve in the direction sought with a large enough effect in the repeat runs; an effect the other way counts as inactive or inconclusive; also: nearly all actives have a fitted effect of over 50% in size; also: potency is read from the fitted curve at half-maximal effect)
How it was run: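 In parallel with the bla FRET readout, cytotoxicity toward VDR-bla cells after 16 h compound exposure was assessed by CellTiter-Glo, with luminescence recorded after a 30 min room-temperature incubation.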

ClCc1ccccc1Cl
inactive: Potency [1] | Potency [2] | Potency [3] | Potency [4] | Potency [5] | Potency [6] | Potency [7] | Potency [8] | Potency [9]

COc1ccccc1N1CCNCC1
inactive: Potency [1] | Potency [2] | Potency [3] | Potency [4] | Potency [5] | Potency [6] | Potency [7] | Potency [8] | Potency [9]

CCC1CCC(=O)O1 (configuration not stated)
inactive: Potency [10] | Potency [1] | Potency [2] | Potency [3] | Potency [4] | Potency [5] | Potency [6] | Potency [7] | Potency [8] | Potency [9]

CC(C)(C#N)C(C)(C)C#N
inactive: Potency [1] | Potency [2] | Potency [3] | Potency [4] | Potency [5] | Potency [6] | Potency [7] | Potency [8] | Potency [9]

OCC1CO1 (configuration not stated)
inactive: Potency [10] | Potency [1] | Potency [2] | Potency [3] | Potency [4] | Potency [5] | Potency [6] | Potency [7] | Potency [8] | Potency [9]

C[N+]1(CCC(C(N)=O)(c2ccccc2)c2ccccc2)CCCCC1
inactive: Potency [1] | Potency [2] | Potency [3] | Potency [4] | Potency [5] | Potency [6] | Potency [7] | Potency [8] | Potency [9]

NCCc1cc(O)c(O)cc1O
active: Potency [3] 4.25 µM
inactive: Potency [1] | Potency [2] | Potency [4] | Potency [5] | Potency [6] | Potency [7] | Potency [8] | Potency [9]

C=C(C)C(=O)OCCCCOC(=O)C(=C)C
inactive: Potency [1] | Potency [2] | Potency [3] | Potency [4] | Potency [5] | Potency [6] | Potency [7] | Potency [8] | Potency [9]

CCOP(=S)(OCC)Oc1ccc(S(C)=O)cc1 (configuration not stated)
inactive: Potency [1] | Potency [2] | Potency [3] | Potency [4] | Potency [5] | Potency [6] | Potency [7] | Potency [8] | Potency [9]

C1CS1
inactive: Potency [1] | Potency [2] | Potency [3] | Potency [4] | Potency [5] | Potency [6] | Potency [7] | Potency [8] | Potency [9]

O=C(O)C(O)C(O)C(=O)O (configuration not stated)
inactive: Potency [10] | Potency [1] | Potency [2] | Potency [3] | Potency [4] | Potency [5] | Potency [6] | Potency [7] | Potency [8] | Potency [9]

C=CC(C)(CCC=C(C)C)OC(=O)c1ccccc1N (configuration not stated)
inactive: Potency [10] | Potency [1] | Potency [2] | Potency [3] | Potency [4] | Potency [5] | Potency [6] | Potency [7] | Potency [8] | Potency [9]

CCCN(CCC)C(=O)Cc1c(-c2ccc(Cl)cc2)nc2ccc(Cl)cn12
inactive: Potency [1] | Potency [2] | Potency [3] | Potency [4] | Potency [5] | Potency [6] | Potency [7] | Potency [8] | Potency [9]

OCCSSCCO
inactive: Potency [1] | Potency [2] | Potency [3] | Potency [4] | Potency [5] | Potency [6] | Potency [7] | Potency [8] | Potency [9]

CN[C@@H](C)[C@H](O)c1ccccc1
inactive: Potency [10] | Potency [1] | Potency [2] | Potency [3] | Potency [4] | Potency [5] | Potency [6] | Potency [7] | Potency [8] | Potency [9]

N#CC1(N=NC2(C#N)CCCCC2)CCCCC1
inactive: Potency [1] | Potency [2] | Potency [3] | Potency [4] | Potency [5] | Potency [6] | Potency [7] | Potency [8] | Potency [9]

CC(CC(C(N)=O)(c1ccccc1)c1ccccc1)N(C)C (configuration not stated)
inactive: Potency [10] | Potency [1] | Potency [2] | Potency [3] | Potency [4] | Potency [5] | Potency [6] | Potency [7] | Potency [8] | Potency [9]

CNC(=O)Oc1cccc(N=CN(C)C)c1
inactive: Potency [10] | Potency [1] | Potency [2] | Potency [3] | Potency [4] | Potency [5] | Potency [6] | Potency [7] | Potency [8] | Potency [9]

CC(C)(C)N(NC(=O)c1ccc(Cl)cc1)C(=O)c1ccccc1
inactive: Potency [1] | Potency [2] | Potency [3] | Potency [4] | Potency [5] | Potency [6] | Potency [7] | Potency [8] | Potency [9]

O=CC=O
inactive: Potency [10] | Potency [1] | Potency [2] | Potency [3] | Potency [4] | Potency [5] | Potency [6] | Potency [7] | Potency [8] | Potency [9]

CCC(C)Cl (configuration not stated)
inactive: Potency [10] | Potency [1] | Potency [2] | Potency [3] | Potency [4] | Potency [5] | Potency [6] | Potency [7] | Potency [8] | Potency [9]

C=CC(=O)OCC
inactive: Potency [10] | Potency [1] | Potency [2] | Potency [3] | Potency [4] | Potency [5] | Potency [6] | Potency [7] | Potency [8] | Potency [9]

C=CCN1C[C@H](C)N([C@H](c2ccc(C(=O)N(CC)CC)cc2)c2cccc(OC)c2)C[C@H]1C
inactive: Potency [1] | Potency [2] | Potency [3] | Potency [4] | Potency [5] | Potency [6] | Potency [7] | Potency [8] | Potency [9]

CCCC[N+]1(C)[C@@H]2CC(OC(=O)[C@H](CO)c3ccccc3)C[C@H]1[C@@H]1O[C@@H]12 (some centres not stated)
inactive: Potency [10] | Potency [1] | Potency [2] | Potency [3] | Potency [4] | Potency [5] | Potency [6] | Potency [7] | Potency [8] | Potency [9]

C[C@H](N)[C@H](O)c1ccc(O)c(O)c1
inactive: Potency [10] | Potency [1] | Potency [2] | Potency [3] | Potency [4] | Potency [5] | Potency [6] | Potency [7] | Potency [8] | Potency [9]

COc1cc(C[C@@H](C)N)c(OC)cc1Br
inactive: Potency [10] | Potency [1] | Potency [2] | Potency [3] | Potency [4] | Potency [5] | Potency [6] | Potency [7] | Potency [8] | Potency [9]

C=CCc1ccccc1O
inactive: Potency [1] | Potency [2] | Potency [3] | Potency [4] | Potency [5] | Potency [6] | Potency [7] | Potency [8] | Potency [9]

CCN(C(C)=O)c1cccc(-c2ccnc3c(C#N)cnn23)c1
inactive: Potency [10] | Potency [1] | Potency [2] | Potency [3] | Potency [4] | Potency [5] | Potency [6] | Potency [7] | Potency [8] | Potency [9]

CCCC1CCCCN1 (configuration not stated)
inactive: Potency [1] | Potency [2] | Potency [3] | Potency [4] | Potency [5] | Potency [6] | Potency [7] | Potency [8] | Potency [9]

C[C@H]1O[C@H](OC2[C@@H](O)[C@@H](O)C(O)[C@H](O)[C@H]2O)[C@@H](N)C[C@@H]1N=C(N)C(=O)O (some centres not stated)
inactive: Potency [1] | Potency [2] | Potency [3] | Potency [4] | Potency [5] | Potency [6] | Potency [7] | Potency [8] | Potency [9]

CCCC[P+](CC)(CCCC)CCCC (tested in a mixture with another compound)
inactive: Potency [1] | Potency [2] | Potency [3] | Potency [4] | Potency [5] | Potency [6] | Potency [7] | Potency [8] | Potency [9]

CCCCCCCCCCCCN=C(N)N
inactive: viability change, negative = cytotoxic [1] -22.1% [at 3.11 µM] | activity, negative = cytotoxic [2] -2.48% [at 3.12 µM] | activation [3] 0.217% [at 3.11 µM] | activity change, negative = cytotoxicity [4] 5.11% [at 3.11 µM] | activity, negative = cytotoxicity [5] -5.37% [at 3.27 µM] | activity change, negative = inhibition [6] -12% [at 3.27 µM] | viability change, negative = cytotoxic [7] -1.76% [at 2.72 µM] | activation [8] 1.6% [at 2.72 µM] | activation [9] 1.85% [at 2.71 µM]

C[N+]1(CCF)[C@@H]2CC[C@H]1CC(OC(=O)C(O)(c1ccccc1)c1ccccc1)C2 (some centres not stated)
inactive: Potency [10] | Potency [1] | Potency [2] | Potency [3] | Potency [4] | Potency [5] | Potency [6] | Potency [7] | Potency [8] | Potency [9]

CC(C)C1(C)N=C(c2ncccc2C(=O)O)NC1=O (configuration not stated)
active: Potency [9] 43.5 µM
inactive: Potency [10] | Potency [1] | Potency [2] | Potency [3] | Potency [5] | Potency [6] | Potency [7] | Potency [8]

CN(C)c1ccc(N=O)cc1
inactive: Potency [3]
inactive and 19.5 µM (active): Potency [1]
active: Potency [10] 19.6 µM and 43.6 µM | Potency [2] 43.6 µM | Potency [4] 43.6 µM | Potency [5] 15.4 µM and 12.2 µM | Potency [6] 4.34 µM and 9.69 µM | Potency [7] 21.9 µM and 30.9 µM

Cc1ccc2c(C)cccc2c1
inactive: Potency [10] | Potency [2] | Potency [3] | Potency [5] | Potency [6] | Potency [7] | Potency [8] | Potency [9]
